Results filed as inconclusive are left out. Activity calls are given as the source filed them. Calls follow the shape of the dose curve; as a rule, active = well fitted curve in the direction sought with a large enough effect; inconclusive = small, poorly fitted or top-dose-only effect, or another doubt; inactive = no such curve, though single readings can be large; an effect the other way counts as inactive or inconclusive.
Key:
[1] = MultiTox-Fluor Cytotoxicity Assay - LYMP1-003 - Dead Cells (AID 961); details: LYMP1-003 lymphoblastoid cells, dead-cell protease fluorescence; series mostly up to 92.2 µM; also: nearly all actives have a fitted effect of over 70% in size
Summary of the method: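 Dead-cell protease release, detected as bis-AAF-R110 fluorescence at 485/520 nm, was measured in LYMP1-003 cells after 16 h compound treatment at 37 C. AC50 values came from Hill-modeled qHTS curves normalized to DMSO (0%) and 15 uM tetraoctylammonium bromide (100%).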

[2] = MultiTox-Fluor Cytotoxicity Assay - LYMP1-003 - Live Cells (AID 962); details: LYMP1-003 lymphoblastoid cells, MultiTox-Fluor live-cell protease fluorescence; series mostly up to 92.2 µM;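 also: cells exposed to compound for 16 hours at 37 °C; cytotoxic hits lower the live-cell protease signal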
Summary of the method: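 Human lymphoblastoid line LYMP1-003 in complete culture medium, treated 16 hr with titrated compounds. Viable cells quantified via cell-permeant GF-AFC substrate fluorescence; AC50 derived by Hill fitting.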

[3] = Cell Viability - LYMP1-003 - Assay at 24 hr (AID 963); details: LYMP1-003 lymphoblastoid cell viability; series mostly up to 92.2 µM
Summary of the method: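 The lymphoblastoid line was treated with titrated compounds for 24 hours, and viable cell number estimated from luciferase-based ATP luminescence.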

[4] = Cell Viability - LYMP1-003 - Assay at 40 hr (AID 964); details: LYMP1-003 lymphoblastoid viability; series mostly up to 92.2 µM; also: nearly all actives have a fitted effect of over 60% in size
Summary of the method: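 Acute toxicity is scored as a concentration-dependent loss of intracellular ATP in LYMP1-003 cells (2500/well, complete medium) after 40 hr at 37 C, measured by CellTiter-Glo luminescence; AC50 values derive from standard Hill modelling.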

[5] = Cell Viability - LYMP2-003 (AID 965); details: LYMP2-003 lymphoblastoid cell viability; series mostly up to 92.2 µM;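 also: cells exposed to compounds for 24 h before reading; nearly all actives have a fitted effect of over 50% in size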
Summary of the method: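 Human lymphoblastoid LYMP2-003 cells, 2500/well, exposed to compounds for 24 h at 37 C in complete medium. Viability read as intracellular ATP by CellTiter-Glo luminescence; AC50 from Hill-equation fits of qHTS concentration-response data.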

[6] = Cell Viability - LYMP2-004 (AID 966); details: LYMP2-004 lymphoblastoid cell viability, qHTS; series mostly up to 92.2 µM; also: nearly all actives have a fitted effect of over 65% in size
Summary of the method: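 Viable-cell number estimated from ATP luminescence (CellTiter-Glo) in 2500 human lymphoblastoid cells/well after 24 hr at 37 C with compound. AC50 fitted to the standard Hill equation.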

[7] = Cell Viability - LYMP2-005 (AID 967); details: LYMP2-005 lymphoblastoid cell viability; series mostly up to 92.2 µM
Summary of the method: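 Human lymphoblastoid LYMP2-005 cells, 2,500 per well in complete medium, rested 5 h at 37C then compound-treated 24 h at 37C. Intracellular ATP read by CellTiter-Glo luminescence after 30 min at room temperature; AC50 from Hill-equation fits of concentration-response data.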

[8] = Cell Viability - LYMP2-009 (AID 968); details: LYMP2-009 lymphoblastoid cell viability; series mostly up to 92.2 µM; also: nearly all actives have a fitted effect of over 55% in size
[9] = Cell Viability - LYMP2-011 (AID 969); details: LYMP2-011 lymphoblastoid cells viability; series mostly up to 92.2 µM; also: nearly all actives have a fitted effect of over 60% in size
Summary of the method: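 Cells seeded at 2500 per well rest 5 hr before compound addition, then incubate 24 hr at 37 C. CellTiter-Glo reagent is added for 30 min at room temperature before luminescence detection.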

[10] = Cell Viability - LYMP2-013 (AID 970); details: LYMP2-013 lymphoblastoid cells viability; series mostly up to 92.2 µM; also: nearly all actives have a fitted effect of over 55% in size
Summary of the method: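 In complete culture medium, human lymphoblastoid cells were dosed for 24 hr at 37 C, with tetraoctylammonium bromide (6.4pM to 92 uM) as positive control. Viability reflects luciferase-based ATP signal; AC50 derived from concentration-response curves.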

[11] = Cell Viability - LYMP2-015 (AID 971); details: LYMP2-015 lymphoblastoid cell viability; series mostly up to 92.2 µM; also: nearly all actives have a fitted effect of over 55% in size
Summary of the method: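 AC50 values reflect Hill-model fits of ATP-based luminescence (CellTiter-Glo) from a human lymphoblastoid line, 2500 cells/well, treated 24 hr at 37 C.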

[12] = Cell Viability - LYMP2-017 (AID 972); details: LYMP2-017 lymphoblastoid cell viability; series mostly up to 92.2 µM; also: nearly all actives have a fitted effect of over 55% in size
Summary of the method: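 In this qHTS format, lymphoblastoid cells in complete medium receive test compound for a day at 37 C before ATP content is quantified by luciferase luminescence. Reported AC50 figures come from standard Hill-equation curve fitting.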

[13] = Cell Viability - LYMP2-019 (AID 973); details: LYMP2-019 lymphoblastoid cell line viability; series mostly up to 92.2 µM; also: nearly all actives have a fitted effect of over 55% in size
Summary of the method: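 AC50 values come from Hill-equation modelling of qHTS concentration-response curves, where viability is measured as luciferase-based ATP luminescence in the lymphoblastoid line after 24 hr compound exposure in complete culture medium.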

[14] = Cell Viability - LYMP2-021 (AID 974); details: LYMP2-021 lymphoblastoid cells viability; series mostly up to 92.2 µM
Summary of the method: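 In qHTS format, compounds are tested against 2500 lymphoblastoid cells per well for 24 h; viable cell number is inferred from ATP-driven luciferase light, and Hill-equation fitting yields AC50 values.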

[15] = Cell Viability - LYMP2-023 (AID 975); details: LYMP2-023 lymphoblastoid cell viability; series mostly up to 92.2 µM
Summary of the method: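 In this qHTS, ATP-based luciferase luminescence (CellTiter-Glo) is quantified in human lymphoblastoid cells after 24 hr compound treatment at 37 C; tetraoctylammonium bromide serves as positive control. Concentration-response curves are Hill-fitted to give AC50.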

[16] = Cell Viability - LYMP2-025 (AID 976); details: LYMP2-025 lymphoblastoid cell viability; series mostly up to 92.2 µM
Summary of the method: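 Luminescent ATP readout after 24 hr treatment of a human lymphoblastoid line (LYMP2-025, 2500 cells/well, 37 C). Reagent developed 30 min at room temperature; AC50 fitted with the Hill equation.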

[17] = Cell Viability - LYMP2-002 (AID 977); details: LYMP2-002 lymphoblastoid cell viability, qHTS; series mostly up to 92.2 µM;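 also: compound exposure lasted 24 h at 37 °C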
Summary of the method: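 Human lymphoblastoid cells, 2500/well, complete medium; 5 h 37 C settle; compound 24 h 37 C; CellTiter-Glo, 30 min RT; luminescence. Decrease in ATP = cytotoxicity; AC50 via Hill equation.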

[18] = Cell Viability - LYMP2-006 (AID 978); details: LYMP2-006 lymphoblastoid cell viability, qHTS; series mostly up to 92.2 µM; also: nearly all actives have a fitted effect of over 60% in size
Summary of the method: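 Human lymphoblastoid cells (LYMP2-006), 2500/well in complete medium, were treated with compound for 24 hr at 37 C. Cellular ATP was read by CellTiter-Glo luminescence after 30 min, and AC50 values came from Hill-equation fits of concentration-response data.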

[19] = Cell Viability - LYMP2-007 (AID 979); details: LYMP2-007 lymphoblastoid cell viability; series mostly up to 92.2 µM;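 also: cells exposed to compound for 24 h before reading; nearly all actives have a fitted effect of over 60% in size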
Summary of the method: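 Measured via luciferase-based ATP quantitation: lymphoblastoid cells, 24 hr compound exposure at 37 C, AC50 from Hill fits.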

[20] = Cell Viability - LYMP2-008 (AID 980); details: LYMP2-008 lymphoblastoid cell viability, qHTS; series mostly up to 92.2 µM; also: nearly all actives have a fitted effect of over 60% in size
Summary of the method: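 Measured: ATP-dependent luminescence, proportional to viable cell number, in human lymphoblastoid cells treated 24 hr with compound in complete culture medium. Values are AC50s from Hill-equation modelling of qHTS titrations.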

Measured: outcome

Cc1ccc(N)cc1O
inactive: all assays above

Nc1ccccc1N
inactive: [2] | [11] | [12] | [13] | [14] | [15] | [16] | [19]

CC(=O)O[C@@H]1CC(C)=C2[C@H]1[C@H](C)CC[C@H]2/C=C(\C)C(=O)O
inactive: all assays above
